# Reference: PubChem BioAssay AID1850 (Southern Research Specialized Biocontainment Screening …, 2009)
# Among all 310,000 compounds or so, about 1,000 (0.32%) were called active. The rule behind the calls is not given here. The list is a sample of the results. Potency and affinity values are given separately.
# Experiment: PhoP regulon inhibitors, Salmonella typhi PhoP promoter GFP reporter, confirmatory (AID 1850);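 note: 0% = induced wells with vehicle and 100% = uninduced wells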
# Conditions: fluorescence, 4 h, at 50 µM, active compounds read high
row,SMILES,inhibition
1,O=C(CN1CCN(c2ccccn2)CC1)NC1CCCC1,-2.6% (inactive)
2,CCOC(=O)CCC(=O)O[C@H]1[C@H](O[C@@H]2[C@@H](C)[C@H](O[C@H]3C[C@@](C)(OC)[C@@H](O)[C@H](C)O3)[C@@H](C)C(=O)O[C@H](CC)[C@@](C)(O)[C@H](O)[C@@H](C)C(=O)[C@H](C)C[C@@]2(C)O)O[C@H](C)C[C@@H]1N(C)C,12.7% (inactive)
3,CCC1OC(=O)C(C)C(OC2C[C@@](C)(OC)C(O)C(C)O2)C(C)C(O[C@@H]2OC(C)CC(N(C)C)C2O)[C@](C)(O)CC(C)C(=NOCOCCOC)C(C)C(O)[C@]1(C)O (stereo partly specified),2.39% (inactive)
4,CC[C@H]1OC(=O)[C@H](C)[C@@H](O[C@H]2C[C@@](C)(OC)[C@@H](O)[C@H](C)O2)[C@H](C)[C@@H](O[C@@H]2O[C@H](C)C[C@H](N(C)C)[C@H]2O)[C@](C)(O)C[C@@H](C)C(=NOCOCCOC)[C@H](C)[C@@H](O)[C@]1(C)O,-1.81% (inactive)
5,COc1ccccc1C(C(=O)NCc1ccc(F)cc1)N(C(=O)c1csnn1)C1CC1 (stereo unspecified),-0.44% (inactive)
6,CCN(CC)S(=O)(=O)c1ccc(OC)c(NC(=O)c2ccc(-n3cncn3)c([N+](=O)[O-])c2)c1,1.29% (inactive)
7,O=C(Cn1c(=O)oc2ccccc21)NCCc1ccccc1,-10.1% (inactive)
8,Cc1cc(C)cc(NC(=O)CSc2nccn2Cc2ccco2)c1,-0.51% (inactive)
9,OCCCCNCc1ccc(OCc2ccccc2Cl)cc1,26.2% (inactive)
10,COc1cc(CNCCc2ccccc2)ccc1OCc1ccc(Cl)nc1,26.7% (inactive)
11,COc1ccccc1CCNCc1ccc(OC)c(OCc2ccccc2)c1,-4.13% (inactive)
12,COc1cc(CNC2CCCC2)cc(Cl)c1OCc1ccccc1F,11.7% (inactive)
13,COc1cc(CNCCO)cc(Cl)c1OCc1ccccc1Cl,-3.95% (inactive)
14,OCCNCc1ccc(OCc2ccc(Cl)cc2Cl)cc1,6.74% (inactive)
15,COc1cc(CNCCO)cc(Br)c1OCc1ccccc1Cl,9.5% (inactive)
16,COc1cc(CNC2CCCC2)cc(Cl)c1OCc1ccc(F)cc1,7.58% (inactive)
17,CC1(C)CC(=O)C2=C(C1)OC(N)=C(C#N)C21C(=O)N2CCCc3cccc1c32 (stereo unspecified),-2.22% (inactive)
18,CN(C(=O)COC(=O)c1ccc2[nH]c3c(c2c1)CCCC3)C1CCS(=O)(=O)C1 (stereo unspecified),-8.01% (inactive)
19,Cc1ccc(OCCCCN2CCC(C)CC2)cc1,15.9% (inactive)
20,CCOc1cc(CNCCO)cc(Br)c1OCc1ccc(Cl)cc1Cl,8.42% (inactive)
21,CCOc1cc(CNCCc2ccc(S(N)(=O)=O)cc2)cc(Cl)c1OCc1ccccc1,13% (inactive)
22,COc1cc(CNC(C)(C)CO)cc(Br)c1OCc1ccc(Cl)cc1Cl,0.08% (inactive)
23,COc1cc(CNCc2ccccc2)cc(Cl)c1OC,4% (inactive)

row,SMILES,inhibition
1,CC(C)c1ccc(Nc2c([N+](=O)[O-])c(=O)n(C)c3ccccc23)cc1,2.08% (inactive)
2,Cc1ccc2nsnc2c1S(=O)(=O)NCc1ccncc1,-2.24% (inactive)
3,Cc1onc(-c2ccccc2)c1-c1nnc(-c2ccccc2C(F)(F)F)o1,0.63% (inactive)
4,C=CCN(c1nc(C)cc(OC)n1)S(=O)(=O)c1ccc(C)cc1,0.2% (inactive)
5,CC(C)(C)c1nnc(NC(=O)c2cccs2)s1,10.7% (inactive)
6,CN1CCN(c2ccc(C(F)(F)F)cc2N)CC1,2.28% (inactive)
7,Cc1nc2cc(C(F)(F)F)ccc2n1C,1.93% (inactive)
8,O=C(Nc1ccccc1C(=O)Nc1ccccn1)c1cc(F)c(F)cc1Cl,-1.17% (inactive)
9,Cc1ccc[n+](-c2nc3ccccc3nc2[N-]S(=O)(=O)c2ccccc2)c1,-11.4% (inactive)
10,O=C(/C=C/c1ccc2c(c1)OCO2)c1cccnc1,0.98% (inactive)
11,O=C(Cn1nc(C(F)(F)F)c2c1CCC2)Nc1ccccc1C(F)(F)F,-9.91% (inactive)
12,COc1ccc(-c2c[n+](CC(=O)OC3CC(C)CCC3C(C)C)c3n2CCC3)cc1 (stereo unspecified),1.91% (inactive)
13,CC1CCC(C(C)C)C(OC(=O)C[n+]2cc(-c3ccc(Cl)cc3)n3c2CCCCC3)C1 (stereo unspecified),10.8% (inactive)
14,O=C(C[n+]1cc(-c2ccc(Cl)cc2)n2c1CCCCC2)c1ccccc1,1.54% (inactive)
15,Cn1c(NC(=O)C[n+]2cc(-c3ccc(Cl)cc3)n3c2CCC3)cc(=O)n(C)c1=O,11.1% (inactive)
16,CCc1ccc(Nc2nnc(SCc3cc(=O)n4ccsc4n3)s2)cc1,-7.77% (inactive)
17,CCCCNCCCOc1cc(Cl)ccc1Cl,6.78% (inactive)
18,CCCCNCCCOc1cccc(Cl)c1,2.53% (inactive)
19,O=C(NCCO)c1cccc(Cl)c1,-3.96% (inactive)
20,O=C1CCC([N+](=O)[O-])C(c2cc3c(cc2Cl)OCO3)N1 (stereo unspecified),3.32% (inactive)
21,COC(=O)c1cc(C(=O)c2ccc(Cl)cc2)n2c(=O)/c(=C\N(C)C)sc12,4.66% (inactive)
22,O/N=C/c1ccc(OCc2ccccc2)c(Br)c1,17.4% (inactive)
23,O/N=C/c1ccc(OCc2ccccc2F)c(Cl)c1,-2.37% (inactive)

row,SMILES,inhibition
1,Cc1cc(C)cc(NC(=O)CSc2nc3ccccc3nc2N2CCCC2)c1,11.5% (inactive)
2,OCCNc1c2ccccc2nc2ccccc12,11.8% (inactive)
3,CN(C)CCCNc1nc(-c2ccccc2)nc2ccccc12,-2.17% (inactive)
4,Fc1cccc(NCCc2c[nH]c3ccccc23)n1,3.37% (inactive)
5,OCCNc1c2c(nc3ccccc13)CCCC2,-3.18% (inactive)
6,CNCCc1c[nH]c2ccccc12,10.1% (inactive)
7,CN(C)CCCNc1c2c(nc3ccccc13)CCC2,5.26% (inactive)
8,N#CCCN(C(=O)COC(=O)c1ccc(CNS(=O)(=O)c2ccc(F)c(Cl)c2)cc1)c1ccc(F)cc1,-2.96% (inactive)
9,Cc1ccc(CNC(=O)C2CCCN(c3nn4c(=O)cc(C)nc4s3)C2)cc1 (stereo unspecified),-0.07% (inactive)
10,CCC1=C2CC[C@H]3C(=O)N(C)C(=O)[C@H]3[C@H]2[C@@]2(Cc3ccccc3)C(=NCC(=O)OC)OC(=O)N2C1=O,-11.3% (inactive)
11,CC(Sc1nnc(-c2ccccc2Br)o1)C(=O)N1CCOCC1 (stereo unspecified),0.36% (inactive)
12,O=C(NCC1CCCO1)c1cccc(NC(=O)c2ccc(Br)cc2)c1 (stereo unspecified),-6.91% (inactive)
13,CC(C)c1ccc(NC(=O)CSc2nc3ccsc3c(=O)n2Cc2ccc(C(=O)O)cc2)cc1,-12% (inactive)
14,COC(=O)CC1=C(C(=O)OC)C(c2ccc3c(c2Cl)OCO3)C(C#N)=C(N)O1 (stereo unspecified),-2.85% (inactive)
15,CCC(=C(c1ccc(OC)cc1)c1ccc(OC)cc1)c1cn(CC(O)CN(CCO)CCO)c2ccccc12 (stereo unspecified),1.98% (inactive)
16,COc1ccccc1-n1c(SCC(=O)Nc2ccc(F)cc2)nc2c(c1=O)SCC2,4.39% (inactive)
17,C=CCn1c2ccccc2n2nc(C)c(=O)nc12,5.77% (inactive)
18,COc1ccc(/C=C/C(=O)NCCCc2ccccc2)cc1,2.3% (inactive)
19,COc1ccc(NC(=O)Cc2ccccc2)cc1,-3.71% (inactive)
20,CCNC(=S)N1CCNC(=O)C1CC(=O)OC (stereo unspecified),-0.49% (inactive)
21,C=CCSC(=S)NC1CCS(=O)(=O)C1 (stereo unspecified),4.24% (inactive)
22,CCCSC(=S)NC1CCS(=O)(=O)C1 (stereo unspecified),14.2% (inactive)
23,COCCSc1nnc(NC(=O)C2CCCO2)s1 (stereo unspecified),-16.4% (inactive)

row,SMILES,inhibition
1,Oc1c(C(c2ccccn2)N2CCC(Cc3ccccc3)CC2)cc(Cl)c2cccnc12 (stereo unspecified),-1.4% (inactive)
2,CN1CCN(C(c2ccc(C(F)(F)F)cc2)c2cc(Cl)c3cccnc3c2O)CC1 (stereo unspecified),2.9% (inactive)
3,Oc1c(C(c2ccc(Cl)cc2)N2CCCC2)cc(Cl)c2cccnc12 (stereo unspecified),-16.5% (inactive)
4,CC(=O)NC(c1ccc(C)cc1)c1cc(Cl)c2cccnc2c1O (stereo unspecified),-5% (inactive)
5,Oc1c(C(c2ccccn2)N2CCCCC2)cc(Cl)c2cccnc12 (stereo unspecified),20.3% (inactive)
6,CN1CCN(C(c2cccnc2)c2ccc3cccnc3c2O)CC1 (stereo unspecified),4.05% (inactive)
7,CCN1CCN(C(c2ccc(C(F)(F)F)cc2)c2ccc3cccnc3c2O)CC1 (stereo unspecified),-8.31% (inactive)
8,CN1CCN(C(c2ccccn2)c2cc(Cl)c3cccnc3c2O)CC1 (stereo unspecified),-16.9% (inactive)
9,CCOCCOC(=O)c1ccc(-n2cncn2)nc1,19.6% (inactive)
10,Cn1c(NC(=O)CC2CCCCC2)cc(=O)n(C)c1=O,-13.1% (inactive)
11,C/C(=N\Nc1nc2ccccc2[nH]1)c1ccc2c(c1)OCCO2,11.8% (inactive)
12,COc1ccc(Br)cc1C(=O)NC(=S)Nc1c(C)n(C)n(-c2ccccc2)c1=O,14.4% (inactive)
13,CC1(c2ccccc2)NC(=O)N(CC(=O)NCCC2=CCCCC2)C1=O (stereo unspecified),0.28% (inactive)
14,CNC[C@H](CC1CCCCC1)NC[C@H](CO)NCCc1cccc(C(F)(F)F)c1,10.8% (inactive)
15,CNC[C@H](CC1CCCCC1)NC[C@H](NCCC1CCCC1)[C@H](C)O,22.8% (inactive)
16,O=C(CC12CC3CC(CC(C3)C1)C2)NC(Cc1ccccc1)C(=O)O (stereo unspecified),-9.42% (inactive)
17,CCC[C@@H](CNC)NC[C@H](Cc1ccccc1)NCCCCc1ccccc1,3.99% (inactive)
18,CCC[C@@H](CN[C@@H](CNC)C(C)C)NCCCCc1ccccc1,16.7% (inactive)
19,CNC[C@H](CC1CCCCC1)NC[C@H](CO)NCC1(c2ccccc2)CC1,-8.16% (inactive)
20,CC(C)n1nc(C(=O)OCC(=O)N(C)C2CCS(=O)(=O)C2)c2ccccc2c1=O (stereo unspecified),-1.06% (inactive)
21,COCCn1c(SCc2cccc(F)c2)nc2cc(C(=O)OC)ccc2c1=O,6.64% (inactive)
22,O=C(c1cc(-c2cccc(O)c2)on1)N1CCCCCC1,14.9% (inactive)
